Experimental findings from PubChem BioAssay (EPA / NIEHS) are described below.

As a reminder, the AC50 is the concentration at which the activity in the assay is half-maximal.

Inconclusive results are not listed. Activity calls are given as the source filed them. How the source made its calls, unless noted: active means hit-call score of the fitted dose curve at least 0.9, where 1 is the maximum; inactive means score below 0.9.

Sequence of human Caspase 5 (CASP5), CASP5 (gene 838) (P51878 whole entry, looked up): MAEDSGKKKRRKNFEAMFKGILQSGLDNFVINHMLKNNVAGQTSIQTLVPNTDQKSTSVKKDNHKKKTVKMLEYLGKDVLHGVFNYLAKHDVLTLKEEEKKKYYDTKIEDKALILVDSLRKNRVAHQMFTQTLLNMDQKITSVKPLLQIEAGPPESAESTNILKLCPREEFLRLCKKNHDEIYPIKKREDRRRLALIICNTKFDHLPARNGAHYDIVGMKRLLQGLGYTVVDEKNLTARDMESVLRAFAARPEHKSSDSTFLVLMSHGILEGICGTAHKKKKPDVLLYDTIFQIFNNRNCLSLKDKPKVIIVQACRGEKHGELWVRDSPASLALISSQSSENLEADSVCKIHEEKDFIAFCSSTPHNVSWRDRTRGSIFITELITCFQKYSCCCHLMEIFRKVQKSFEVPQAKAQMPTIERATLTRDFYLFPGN

Read-out in the first assay: not listed separately
The assay is described as follows: BSK_SAg_SRB: Viability Assessment in the BioMAP Diversity Plus: SAg Assay (AID 2283096).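 Further: cells read one day after compound addition; hits may be either gain or loss of signal compared with DMSO.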 The settings on record: primary human HUVEC with PBMC. The method in brief:
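Total protein by sulforhodamine B staining, 24 h after dosing, in HUVEC–PBMC co-culture; DMSO-referenced bidirectional fitting.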
With `Cc1cc(Cc2ccc(N)c(C)c2)ccc1N`, the result was inactive.

Take `CCOCCOCCO`: the outcome was inactive.

In the case of `O=C(O)c1cccnc1`, the outcome was inactive.

On to `O=C(Oc1ccccc1)c1cccc(C(=O)Oc2ccccc2)c1`, for which the outcome was inactive.

Consider `O=C1CCCCC1`, for which the result was inactive.

Take `COC(=O)CCCC(=O)OC`: the outcome was inactive.

With `COC(=O)[C@H]1[C@H]2C[C@@H]3c4[nH]c5cc(OC)ccc5c4CCN3C[C@H]2C[C@@H](OC(=O)c2cc(OC)c(OC)c(OC)c2)[C@@H]1OC`, the AC50 was 25.9 µM (active).

Turning to `c1ccc2occc2c1`, the result was inactive.

In a further assay the target is human CYP1A2, CYP1A2 (gene 1544) (UniProt P05177). Kind of assay: NVS_ADME_hCYP1A2: NovaScreen (NVS) CYP450-related Enzyme Activity (ADME) Assay for human CYP1A2 (AID 2283102; active means hit-call score of the fitted dose curve at least 0.9, where 1 is the maximum;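 on AC50: fluorescence from turnover of a fluorogenic substrate by recombinant insect-cell CYP1A2; potency for inhibition since loss of fluorescence marks reduced CYP1A2 activity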).
Sequence of human CYP1A2, CYP1A2 (gene 1544) (P05177 whole entry, looked up): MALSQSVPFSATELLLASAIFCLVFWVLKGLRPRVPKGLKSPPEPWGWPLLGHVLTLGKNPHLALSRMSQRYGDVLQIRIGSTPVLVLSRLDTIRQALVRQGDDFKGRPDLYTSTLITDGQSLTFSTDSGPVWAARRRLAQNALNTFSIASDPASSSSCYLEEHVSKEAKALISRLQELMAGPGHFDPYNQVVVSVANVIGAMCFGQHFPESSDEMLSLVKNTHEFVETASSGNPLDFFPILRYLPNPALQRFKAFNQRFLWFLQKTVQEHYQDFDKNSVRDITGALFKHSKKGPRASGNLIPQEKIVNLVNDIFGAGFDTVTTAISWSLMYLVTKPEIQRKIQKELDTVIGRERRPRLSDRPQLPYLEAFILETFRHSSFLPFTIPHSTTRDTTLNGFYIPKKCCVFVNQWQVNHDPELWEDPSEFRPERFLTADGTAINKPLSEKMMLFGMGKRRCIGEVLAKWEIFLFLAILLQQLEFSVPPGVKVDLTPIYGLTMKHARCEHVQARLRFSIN
Settings: not given
Put shortly:
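Enzyme activity of insect-cell-expressed human CYP1A2 measured by fluorescence 0.5 h after compound addition, relative to acetonitrile. Compounds first tested in duplicate at 10 uM, actives followed up in concentration series.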
As for `COc1ccc(C(=O)Nc2nc3ccccc3c(NCc3ccccc3)c2C#N)cc1`, the call was inactive.

Take `CC(COCC(C)OC(=O)c1ccccc1)OC(=O)c1ccccc1` (stereo not given): the concentration at half-maximal activity (AC50) is 8.75 µM (active).

On to `O=C(O)CN(CC(=O)O)CC(=O)O`, for which the result was inactive.

On to `Cc1cc(Cc2ccc(N)c(C)c2)ccc1N`, for which the molecule was called inactive.

Another assay has as its target human Caspase 5 (CASP5), CASP5 (gene 838) (UniProt P51878). The assay is described as follows: NVS_ENZ_hCASP5: NovaScreen (NVS) Enzymatic Assay for human Caspase 5 (CASP5) (AID 2283137; active means hit-call score of the fitted dose curve at least 0.9, where 1 is the maximum).
Settings: not given
The method in brief:
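Recombinant E. coli-expressed human caspase 5 in a cell-free enzyme assay; fluorescence intensity read 2 hours after chemical dosing. Single-concentration duplicate screen at 25 uM, then concentration-response up to 50 uM for hits; DMSO negative control.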
For the molecule `O=C1c2c(O)cccc2Cc2cccc(O)c21`, the concentration at half-maximal activity (AC50) is 0.235 µM (active).

For the molecule `CCCCCCC(CCCCCCCCCCC(=O)OCC(COC(C)=O)OC(C)=O)OC(C)=O` (stereo not given), the AC50 is 13.7 µM (active).

Regarding `O=C1CCCCC1`, the result was inactive.
